The other results are listed elsewhere or left out. No count for the full screen is at hand.
B1: HC513 (peptide)
chain: CAVGSSIASWAGNASASA
B2: HC2204 (peptide)
chain: CAEVVTSIWVAGNASASA
B3: HC694 (peptide)
chain: CAQTFLATCIAGNASASA
B4: HC154 (peptide)
chain: CAEVVTCTWVAGNASASA
B5: HC1041 (peptide)
chain: CAWAKHMWNFAGNASASA
B6: FS-3044 (peptide)
chain: CARQSRAPSKAGNASASA
B7: FS-2592 (peptide)
chain: CARRARFVSKAGNASASA
B8: FS-1773 (peptide)
chain: CARRARVVWCAGNASASA
B9: HC1514 (peptide)
chain: CATSCGNTLTAGNASASA
B10: HC1389 (peptide)
chain: CAVYSTTSRSAGNASASA
B11: FS-616 (peptide)
chain: CALSSRVPRSAGNASASA
B12: FS-1380 (peptide)
chain: CAPFSRVPRKAGNASASA
B13: FS-828 (peptide)
chain: CALSSRTARSAGNASASA
B14: FS-1103 (peptide)
chain: CAVSGRVPRSAGNASASA
B15: FS-1426 (peptide)
chain: CATSNRQPRKAGNASASA
B16: FS-2542 (peptide)
chain: CAPFPRDVGKAGNASASA
B17: FS-273 (peptide)
chain: CALSSREARVAGNASASA
B18: HC2130 (peptide)
chain: CAEVVVCCSMAGNASASA
B19: FS-764 (peptide)
chain: CAESGRENRSAGNASASA
B20: FS-559 (peptide)
chain: CARIGRTARSAGNASASA
B21: FS-1435 (peptide)
chain: CAVSGRRNRSAGNASASA
B22: FS-688 (peptide)
chain: CALSSRHSRSAGNASASA
B23: HC2151 (peptide)
chain: CADVVTSTWVAGNASASA
B24: HC666 (peptide)
chain: CALLGPADGMAGNASASA
B25: HC634 (peptide)
chain: CATYVYNHLTAGNASASA
B26: HC1669 (peptide)
chain: CAYEECSQHLAGNASASA
B27: HC2246 (peptide)
chain: CAEVVTSTWMAGNASASA

Biological target: furin, P09958
Sequence (P09958 whole entry): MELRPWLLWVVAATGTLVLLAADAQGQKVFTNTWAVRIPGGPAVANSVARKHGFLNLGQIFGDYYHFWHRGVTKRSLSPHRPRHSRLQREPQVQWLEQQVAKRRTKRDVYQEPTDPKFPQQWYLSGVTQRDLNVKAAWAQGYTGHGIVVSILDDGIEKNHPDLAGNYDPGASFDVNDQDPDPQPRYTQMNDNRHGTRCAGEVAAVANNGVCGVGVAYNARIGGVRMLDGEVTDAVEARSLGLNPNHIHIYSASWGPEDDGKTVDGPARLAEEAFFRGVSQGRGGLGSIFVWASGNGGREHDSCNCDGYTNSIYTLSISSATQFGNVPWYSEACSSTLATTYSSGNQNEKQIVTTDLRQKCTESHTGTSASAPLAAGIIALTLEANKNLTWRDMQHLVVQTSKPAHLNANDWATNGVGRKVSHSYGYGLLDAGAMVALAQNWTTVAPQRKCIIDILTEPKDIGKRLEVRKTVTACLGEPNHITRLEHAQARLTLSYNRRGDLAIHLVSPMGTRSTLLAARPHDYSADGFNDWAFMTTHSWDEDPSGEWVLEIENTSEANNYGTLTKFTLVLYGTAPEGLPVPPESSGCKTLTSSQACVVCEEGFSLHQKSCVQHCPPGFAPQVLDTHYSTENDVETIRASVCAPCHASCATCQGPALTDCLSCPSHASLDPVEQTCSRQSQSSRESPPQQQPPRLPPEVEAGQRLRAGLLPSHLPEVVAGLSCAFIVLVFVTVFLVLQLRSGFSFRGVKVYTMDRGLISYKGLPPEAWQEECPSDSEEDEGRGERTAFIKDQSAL
Experiment: furin cleavage Z-score vs untreated control; higher = more cleavage, active = 3.5 or more, inactive = 1 or less, 8 variable residues between constant flanks
In short: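 Abundance of DNA freed from bead-bound 8-mer peptide–cDNA fusions by purified furin was measured as sequencing read counts after PCR adapter tagging. Cutting ran 7.5, 15 or 30 min in 0.01 ml of 50 mM HEPES pH 7.5 with CaCl2 and NaCl at 1:10 enzyme:substrate. The cleavage Z-score expresses these log counts against furin-free reactions after lowess adjustment and median absolute deviation scaling.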

Row | Sequence | furin cleavage Z-score (7.5 min) | furin cleavage Z-score (15 min) | furin cleavage Z-score (30 min)
1 | B1 | 1.24 | 0.758 (inactive) | 1.42
2 | B2 | -1.22 (inactive) | -0.886 (inactive) | -0.589 (inactive)
3 | B3 | -1.16 (inactive) | 1.03 | 0.494 (inactive)
4 | B4 | 0.26 (inactive) | 0.377 (inactive) | 0.00628 (inactive)
5 | B5 | 2.37 | 1.51 | -0.0839 (inactive)
6 | B6 | -0.34 (inactive) | -1.03 (inactive) | 0.0856 (inactive)
7 | B7 | 1.79 | 3.6 (active) | 4.51 (active)
8 | B8 | -0.495 (inactive) | -0.908 (inactive) | -1.05 (inactive)
9 | B9 | 0.831 (inactive) | -1.07 (inactive) | 0.652 (inactive)
10 | B10 | 0.122 (inactive) | -0.119 (inactive) | -0.531 (inactive)
11 | B11 | 10.7 (active) | 10.8 (active) | 8.57 (active)
12 | B12 | 4.53 (active) | 5.54 (active) | 7.08 (active)
13 | B13 | 10.9 (active) | 12.5 (active) | 10.5 (active)
14 | B14 | 8.22 (active) | 7.59 (active) | 5.91 (active)
15 | B15 | 0.777 (inactive) | 2.06 | 3.28
16 | B16 | 0.749 (inactive) | 0.654 (inactive) | -0.494 (inactive)
17 | B17 | 0.397 (inactive) | 1.38 | -0.0178 (inactive)
18 | B18 | 0.168 (inactive) | -0.257 (inactive) | -0.566 (inactive)
19 | B19 | 0.222 (inactive) | 0.598 (inactive) | -0.14 (inactive)
20 | B20 | 14.2 (active) | 12.8 (active) | 11.2 (active)
21 | B21 | 7.11 (active) | 8.52 (active) | 7.39 (active)
22 | B22 | 7.04 (active) | 9.83 (active) | 7.06 (active)
23 | B23 | 0.471 (inactive) | -0.0629 (inactive) | 0.991 (inactive)
24 | B24 | -0.849 (inactive) | -0.827 (inactive) | -0.909 (inactive)
25 | B25 | -0.232 (inactive) | 0.658 (inactive) | 0.0846 (inactive)
26 | B26 | 1.21 | 0.943 (inactive) | 2.11
27 | B27 | 1.57 | 0.473 (inactive) | 0.947 (inactive)
